E coli growth-1 – reduces bacterial viability in AddAB counter-screen. E. coli V3065 growth, OD600 absorbance, 18 h. 0.27% of 330,000 active. inhibition, % at 11.9 µM;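 active means inhibition above the campaign's mean inhibition across all tested compounds plus 3 SD, cut at about 9.9% in these data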;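 further: uninfected addAB+ strain grown without phage in ampicillin broth; 0% = DMSO wells and 100% = ciprofloxacin 0.95 µg/ml wells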
AddAB inh – less growth of phage-infected E. coli with AddAB | E. coli expressing H. pylori AddAB, absorbance growth | inhibition, % at 11.9 µM | 0.29% of 330,000 active | AID 435030; in the data active means inhibition above about 12%;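 further: 0% = vehicle wells of infected cells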
phage Ecoli inh – E. coli growth loss with phage present | growth absorbance | inhibition, % at 11.9 µM | 0.26% of 360,000 active | AID 651602; in the data active means inhibition above about 11%
E coli growth-2 – blocks Escherichia coli growth; OD600, 23 h; stronger effect = lower value; OD600 absorbance (test concentration not listed); 0.21% of 330,000 active; AID 1053175;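 active means OD600 absorbance below the run mean of sample wells minus 3.6 SD, in any replicate, cut at about 0.56 in these data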
Tat transport – inhibitors of E. coli Tat protein transport. E. coli MC4100 TorA-mCherry Tat export, fluorescence. inhibition, % at 10 µM. 0.036% of 340,000 active;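 active means mean replicate inhibition at least 50% and at least half of replicates individually reaching 50%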;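 further: exported cargo escapes ClpAP degradation while cytoplasmic cargo is degraded and loses fluorescence; 0% = median of neutral control wells and 100% = median of NaSCN control wells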
RecBCD conf – growth loss of phage-infected V66 E. coli, RecBCD confirmation screen; shares compounds with phage Ecoli inh; E. coli V66 + T4 2- phage, growth OD; inhibition, % at 11.9 µM; 45% of 890 active;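 active means mean inhibition over triplicates exceeding the hit threshold derived in the original primary screen, cut at about 11% in these data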
Ecoli viability – inhibits E. coli viability, flagging RecBCD hits as nonselective | inhibition, % at 11.9 µM | absorbance (OD) growth | 29% of 890 active | shares compounds with phage Ecoli inh | AID 651983; in the data active means inhibition above about 20%;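 further: E. coli strain V66 grown with compound alone and no phage infection; 0% = bacteria with DMSO vehicle only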
AddAB phage OD – growth loss of phage-infected AddAB E. coli, RecBCD counter-screen; shares compounds with phage Ecoli inh; E. coli expressing H. pylori AddAB + T4 phage, OD growth; gene 2 mutant T4, recBCD-deleted host; inhibition, % at 11.9 µM; 45% of 890 active; AID 651984;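 active means mean inhibition above the solvent-only control wells' mean plus 3 SD, cut at about 22% in these data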;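 further: higher means less bacterial growth from phage killing when AddAB is blocked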
The depositor's hits bear a star. An excerpt weighted towards active compounds, which were near 0.5% of everything screened.

For COc1cccc(Cn2c3ccc(NC(=O)Cc4ccccc4C)cc3c(=O)n2C)c1 the results were phage Ecoli inh 4.2.
`CO[C@H]1/C=C/O[C@@]2(C)Oc3c(C)c(O)c4c(O)c(c5c(c4c3C2=O)NC2(CCN(CC(C)C)CC2)N=5)=NC(=O)/C(C)=C\C=C\[C@H](C)[C@H](O)[C@@H](C)[C@@H](O)[C@@H](C)[C@H](OC(C)=O)[C@@H]1C` gave phage Ecoli inh 95.0*, Tat transport 107.3*, RecBCD conf 95.1*, Ecoli viability 98.9* and AddAB phage OD 99.5*.
For S=C(NCc1ccc(Cl)cc1Cl)Nc1ccccc1 the results were E coli growth-1 2.4, AddAB inh 7.3, phage Ecoli inh 5.0, E coli growth-2 0.614 and Tat transport 6.6.
Screening Cc1ccnc2c1ccc1cccnc12 returned phage Ecoli inh 13.7*, E coli growth-2 0.371*, Tat transport 1.9, RecBCD conf 12.6*, Ecoli viability 16.6 and AddAB phage OD 16.5.
Screening CC(=O)NC(c1ccc(N(C)C)cc1)c1cc(Cl)c2cccnc2c1O (stereo not drawn) returned phage Ecoli inh 18.6*, RecBCD conf 6.7, Ecoli viability 9.5 and AddAB phage OD 21.6*.
Screening CCn1cc(C(=O)NN)c(=O)c2cc(F)c(N3CCOCC3)cc21 returned E coli growth-1 1.9, AddAB inh -1.8, phage Ecoli inh 1.7, E coli growth-2 0.67 and Tat transport 7.7.
For NC(=S)NN=Cc1nccc2c(C(F)(F)C(F)(F)C(F)(F)F)cccc12 the results were phage Ecoli inh 14.6*, RecBCD conf 2.8, Ecoli viability 2.6 and AddAB phage OD 20.4.
`CCC(OC(=O)c1cccs1)C(=O)NC1CCCCC1` (stereo not drawn) gave E coli growth-1 -6.0, AddAB inh 0.4, phage Ecoli inh 1.9, E coli growth-2 0.714 and Tat transport -3.1.
For O=C(NCCc1cn2ccccc2n1)c1cc(COc2c(F)cccc2F)on1 the results were E coli growth-1 6.5, AddAB inh 10.2, phage Ecoli inh 12.5*, E coli growth-2 0.549, Tat transport -18.5, RecBCD conf 2.3, Ecoli viability 5.3 and AddAB phage OD 6.3.
Screening OC(CN1CCN(c2ccccn2)CC1)Cn1c2ccccc2c2ccccc21 (stereo not drawn) returned E coli growth-1 0.3, AddAB inh 4.9, phage Ecoli inh 11.8*, E coli growth-2 0.615, Tat transport 6.2, RecBCD conf -4.5, Ecoli viability -4.0 and AddAB phage OD -3.6.
`Fc1ccc(Nc2nnc(C(F)(F)F)s2)cc1` gave E coli growth-1 2.5, AddAB inh 2.4, phage Ecoli inh -0.5, E coli growth-2 0.606 and Tat transport -0.5.
Screening CCC(NC(=O)Nc1nnc(C(F)(F)F)s1)(C(F)(F)F)C(F)(F)F returned E coli growth-1 9.3, AddAB inh 5.1, phage Ecoli inh 12.4*, E coli growth-2 0.607, Tat transport -20.7, RecBCD conf 9.9, Ecoli viability 10.4 and AddAB phage OD 9.3.
CC(=O)c1cccc(NC(=O)CSc2ccc(-c3ccccn3)nn2)c1 was read as E coli growth-1 6.3, AddAB inh 11.4, phage Ecoli inh 11.4*, E coli growth-2 0.607, Tat transport 2.4, RecBCD conf 4.2, Ecoli viability 3.4 and AddAB phage OD 18.3.
O=C1c2ccccc2NC(c2ccc(-c3cccs3)o2)N1O (stereo not drawn) was read as E coli growth-1 6.2, AddAB inh 4.5, phage Ecoli inh 9.2, E coli growth-2 0.693 and Tat transport -10.3.
`O=C(c1ccc(-c2ccccc2)c(F)c1)C1CCCN(CCCn2cccn2)C1` (stereo not drawn) gave E coli growth-1 1.0, AddAB inh 3.4, phage Ecoli inh 99.5*, E coli growth-2 0.696, Tat transport -3.6, RecBCD conf 1.1, Ecoli viability 1.9 and AddAB phage OD 0.7.
For Cc1ccc(-c2ccc(C=NN3C(=O)C4C5C=CC(CC5)C4C3=O)o2)c([N+](=O)[O-])c1 (stereo not drawn) the results were E coli growth-2 0.666.
For Cc1nccn1Cc1ccccc1 the results were E coli growth-1 2.2, AddAB inh -0.6, phage Ecoli inh 100.2*, E coli growth-2 0.696, Tat transport 7.2, RecBCD conf 0.3, Ecoli viability 0.8 and AddAB phage OD -0.5.
Screening CCCOc1ccccc1C(=O)N(Cc1ccc(C)o1)C1CCS(=O)(=O)C1 (stereo not drawn) returned E coli growth-1 -0.6, AddAB inh -1.6, phage Ecoli inh 1.0, E coli growth-2 0.727 and Tat transport -6.2.
Cc1ccc2nc(-c3ccncc3)c(Nc3ccccc3)n2c1 was read as E coli growth-1 -1.6, AddAB inh 0.0, phage Ecoli inh 2.6, E coli growth-2 0.68 and Tat transport -3.4.
CC(C)(C)/C(O)=C(/C#N)c1nc2ccccc2[nH]1 was read as E coli growth-1 0.0, AddAB inh -2.0, phage Ecoli inh -3.3 and Tat transport 7.1.
Screening Cc1ccc(OCc2cc(C(=O)NCc3cn4ccccc4n3)no2)cc1C returned E coli growth-1 2.2, AddAB inh 4.4, phage Ecoli inh 3.7, E coli growth-2 0.639 and Tat transport 1.6.
`FC(F)(F)c1cc(C(F)(F)F)c2ccc(N3CCN(c4ccc(Cl)cc4)CC3)nc2n1` gave E coli growth-1 0.8, AddAB inh 1.5, phage Ecoli inh 1.2, E coli growth-2 0.746 and Tat transport -8.0.
`COc1cc(C(=O)N=c2sccn2C)c([N+](=O)[O-])cc1OC` gave phage Ecoli inh 2.9, E coli growth-2 0.678 and Tat transport -3.5.
Screening CC(=NN1CC(=O)NC1=O)c1ccc([N+](=O)[O-])o1 returned phage Ecoli inh 50.2*, E coli growth-2 0.13*, Tat transport 3.0, RecBCD conf 24.3*, Ecoli viability 43.6* and AddAB phage OD 102.5*.
For CN(C)CCn1nnnc1SCC1=C(C(=O)O)N2C(=O)[C@@H](NC(=O)Cc3csc(N)n3)[C@H]2SC1 the results were E coli growth-1 0.3, AddAB inh 1.1, phage Ecoli inh 99.4*, Tat transport -3.3, RecBCD conf 103.5*, Ecoli viability 105.5* and AddAB phage OD 50.8*.
For C[n+]1c(-c2ccc(C=NNC(=O)c3ccc(C(=O)NN=Cc4ccc(-c5cn6ccccc6[n+]5C)cc4)cc3)cc2)cn2ccccc21 the results were phage Ecoli inh 57.3*, Tat transport 50.4*, RecBCD conf 77.8*, Ecoli viability 75.6* and AddAB phage OD 80.5*.
`CN(C)C(=S)N=Nc1[nH]c2ccccc2c1O` gave E coli growth-1 -0.9, AddAB inh -0.4, phage Ecoli inh 3.5 and E coli growth-2 0.692.
`COc1ccc(-c2cn[nH]c2-c2ccc(OC)cc2O)cc1` gave E coli growth-1 -0.8, AddAB inh 2.0, phage Ecoli inh 0.1, E coli growth-2 0.645 and Tat transport 1.3.

Screening data from PubChem BioAssay.
